# Assay results taken from PubChem BioAssay AID504558 (Broad Institute, 2011).
# Screen size: about 350,000 compounds; about 2,400 (0.69%) were called active. Cut-off read from the data, not from the text of the source: active = inhibition above about 41%; inconclusive = no clear call, values can overlap the other calls; inactive = below that. What follows is part of a selection rich in actives, with near analogues and random picks from the rest.
# Test: EBV LMP1-driven NF-kappaB luciferase reporter inhibitors, primary screen, cell-based, luminescence, single point (AID 504558);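 note: 0% = neutral control wells and 100% = reference inhibitor control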
# Details: LMP1-induced NF-kappaB luciferase reporter cells, at 12.5 µM, active compounds read high
row,Compound,inhibition
1,Cc1ccc(/C=N/NC(=O)C2=NNC(c3ccccc3)(c3ccccc3)C2)c(O)c1,61.6% (active)
2,CCN(CC)c1ccc(NC(=O)c2ccc(Cl)nc2)cc1,2.91% (inactive)
3,C[C@@H]1C[C@@H]2O[C@H]2/C=C\C=C\C(=O)Cc2c(Cl)c(O)cc(O)c2C(=O)O1,80% (active)
4,O=c1[nH]c2ccccc2n1C1CCN(CCOc2ccccc2)CC1,5.46% (inactive)
5,COc1cccc(/C=N\Nc2nncc(-c3ccccc3)n2)c1,-5.65% (inactive)
6,Cc1csc(NC(=O)c2ccc(-c3ccc(Cl)cc3Cl)o2)n1,5.23% (inactive)
7,CCOc1ccc(N/C=C/C(=O)c2ccccc2)cc1,82.1% (active)
8,C[C@@H]1CN([C@H](C)CO)C(=O)c2cc(Br)cnc2O[C@@H]1CN(C)Cc1cncnc1,-0.147% (inactive)
9,COc1cccc(/C=N/NC(=O)c2[nH]nc3c2CCc2ccccc2-3)c1O,69.4% (active)
10,Cc1ccc(NC(=O)Cn2sc3ccccc3c2=O)cc1,0.665% (inactive)
11,N#CCCC(C#N)(c1cccnc1)N1CCOCC1 (configuration not stated),2.43% (inactive)
12,COc1ccc(CN2C(=O)C(CC(=O)NCc3cccc4ccccc34)CC(C(=O)N3CCOCC3)=C2C)cc1 (configuration not stated),1.6% (inactive)
13,CC1(C)CC(=O)C=C(N2CCOCC2)C1,7.14% (inactive)
14,CC(=O)Nc1ccccc1NC(=O)c1cc(C)cc(C)c1,-2.05% (inactive)
15,COc1ccc(C(=O)Nc2ccccc2C(=O)N/N=C/c2ccc(O)c(OC)c2)cc1,66.5% (active)
16,CCOc1ccc(N/C=C/C(=O)c2cc(OC)c(OC)c(OC)c2)cc1,-9.23% (inactive)
17,C[C@H](CO)N1C[C@H](C)[C@@H](CN(C)C(=O)C2CCCCC2)OCc2cnnn2CCCC1=O,0.386% (inactive)
18,CSCCC(NC(=O)c1ccco1)C(=O)Nc1cc(C)ccn1 (configuration not stated),-34.2% (inactive)
19,O=C(OCC(=O)N1CCCCCC1)c1cccc(Cl)c1Cl,-36.1% (inactive)
20,COc1cc(CNC2CCCC2)c(Br)cc1OCc1ccccc1,-15.5% (inactive)
21,COc1ccc(C(=O)Nc2cc(C)c(NC(=O)c3ccccc3OC)cn2)cc1,40.6% (active)

row,Compound,inhibition
1,Cc1cc2ccccc2n1CCC(=O)O,2.51% (inactive)
2,CC(OC(=O)c1ccc(Cl)cc1O)C(=O)NCCC1=CCCCC1 (configuration not stated),-1.59% (inactive)
3,Cc1ccc(-c2ccc(CN3C(C(C)C)C(=O)N(Cc4cn(CCC5OCCCO5)nn4)CCS3(=O)=O)cc2)cc1 (configuration not stated),3.16% (inactive)
4,CCOC(=O)c1c(C)[nH]c(C)c1C(=O)COC(=O)/C=C/c1cccc([N+](=O)[O-])c1,7.29% (inactive)
5,O=C1c2ccccc2C(O)N1Cc1ccccc1 (configuration not stated),49.7% (active)
6,COc1ccc(S(=O)(=O)N2CCC(C(=O)NCCC(=O)NCCc3cccc(F)c3)CC2)cc1,6.77% (inactive)
7,COc1ccc(NC(=O)c2cc(=O)[nH]c3ccccc23)cc1S(=O)(=O)N1CCOCC1,-9.47% (inactive)
8,O=C(CNC(=O)C(c1ccccc1)c1ccccc1)N/N=C\c1ccc2c(c1)OCO2,-3.07% (inactive)
9,O=C(Nc1ccc(C(=O)N2CCOCC2)cc1)Nc1cccc(C(F)(F)F)c1,65.4% (active)
10,CCN(CC)C(=O)N(CC)Cc1ccccc1,2.28% (inactive)
11,CC(C)[C@H](NC(=O)c1ccccc1F)C(=O)Nc1cccc(S(=O)(=O)N2CCOCC2)c1,-8.03% (inactive)
12,C[C@@H]1CN([C@H](C)CO)S(=O)(=O)c2ccc(C#CC3CCCCC3)cc2O[C@H]1CN(C)C(=O)Cc1ccncc1,-11.3% (inactive)
13,CC(Sc1ccc(S(=O)(=O)N2CCN(C)CC2)cn1)C(=O)NC1CCCC(C)C1C (configuration not stated),-17.5% (inactive)
14,C[C@@H]1CN([C@H](C)CO)C(=O)CCCn2nncc2CO[C@@H]1CN(C)S(=O)(=O)c1cccc(C#N)c1,1.72% (inactive)
15,O=C(c1ccc2nc(N3CCOCC3)sc2c1)N1CCN(c2ccc(Cl)cc2)CC1,3.45% (inactive)
16,CCCN=C1N(C)C[C@@H]2[C@@H]3C(=O)N(Cc4ccccc4)C(=O)[C@@H]3[C@](C)(C(=O)OC)N12,-3.21% (inactive)
17,COc1ccc(CC(=O)Nc2sc(Cc3ccccc3)c(C)c2C(N)=O)cc1,0.44% (inactive)
18,C[C@H](CO)N1C[C@H](C)[C@@H](CN(C)C(=O)c2cccc(F)c2)Oc2cc(-c3cncnc3)ccc2S1(=O)=O,-0.771% (inactive)
19,COc1cccc(NC(=O)N(C)C[C@@H]2Oc3ncc(Br)cc3C(=O)N([C@@H](C)CO)C[C@H]2C)c1,1.17% (inactive)
20,Cc1ccc(-c2cn3cc(C)ccc3n2)cc1,82% (active)
21,COc1cc2nnn(-c3ccncc3)c2cc1OC,-4.43% (inactive)
